The text below walks through data of the supplement of paper PMC12340641.

Structures can show the parent of a compound that is named as a salt.

For assay [1], the target named is IKZF1 (dCK*-IKZF1 fusion in HEK293FT) (UniProt Q13422). The assay is described as follows: inhibition of IKZF1 HTRF signal (DMSO = 0%, pomalidomide 10 uM = 100%); higher = lower IKZF1 protein level. The following applies: compound concentration: 5 uM, overnight (~20 h). Put shortly: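 After overnight treatment at 37 °C with 5 μM compound in single wells, HEK293FT cells (2000/well, 384-well) stably expressing an IKZF1 fusion were lysed for 30 min at room temperature. A commercial HTRF total-IKZF1 antibody kit was incubated with the lysate overnight, and the time-resolved FRET ratio at 665/620 nm was corrected for background. Data are given as percent inhibition of IKZF1 signal relative, on each plate, to vehicle and a reference degrader, set at 0% and 100% respectively.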

The test system of assay [2] is HEK293FT dCK*-only. The assay is described as follows: relative growth in counter assay (no AraC = 100%, AraC + DMSO = 0%); higher = more growth rescue independent of IKZF1. The settings on record: compound concentration: 5 uM; AraC concentration: 0.3 uM; overnight pretreatment + 4 days AraC. A digest of the protocol:
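Counter assay in HEK293FT cells expressing dCK* alone (300/well, 384-well). Cells received 5 μM compound 2 h after seeding, then after overnight at 37 °C a nucleoside suicide substrate at 0.3 μM plus medium for 4 days. On day 5, Hoechst 33342-stained nuclei were counted by imaging. Relative growth was normalised per plate to wells without suicide substrate (100%) and substrate plus vehicle (0%).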

Assay [3] concerns HEK293FT dCK*-IKZF1. Kind of assay: relative growth recovery (pomalidomide 10 uM = 100%, DMSO = 0%); higher = more growth rescue (IKZF1 fusion degradation). The settings on record: compound concentration: 5 uM; AraC concentration: 0.3 uM; overnight pretreatment + 4 days AraC. A digest of the protocol: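 HEK293FT cells stably expressing a dCK*-IKZF1 fusion (300/well, 384-well) received 5 μM compound 2 h after seeding. After overnight at 37 °C they received a nucleoside suicide substrate at 0.3 μM plus medium for 4 days. On day 5, Hoechst 33342-stained nuclei were counted by whole-well imaging. Growth recovery was normalised per plate to a reference degrader (100%) and vehicle (0%); values are means of duplicates run on different days.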

Sequence of IKZF1 (dCK*-IKZF1 fusion in HEK293FT) (Q13422 whole entry, looked up, the tested form may be a part): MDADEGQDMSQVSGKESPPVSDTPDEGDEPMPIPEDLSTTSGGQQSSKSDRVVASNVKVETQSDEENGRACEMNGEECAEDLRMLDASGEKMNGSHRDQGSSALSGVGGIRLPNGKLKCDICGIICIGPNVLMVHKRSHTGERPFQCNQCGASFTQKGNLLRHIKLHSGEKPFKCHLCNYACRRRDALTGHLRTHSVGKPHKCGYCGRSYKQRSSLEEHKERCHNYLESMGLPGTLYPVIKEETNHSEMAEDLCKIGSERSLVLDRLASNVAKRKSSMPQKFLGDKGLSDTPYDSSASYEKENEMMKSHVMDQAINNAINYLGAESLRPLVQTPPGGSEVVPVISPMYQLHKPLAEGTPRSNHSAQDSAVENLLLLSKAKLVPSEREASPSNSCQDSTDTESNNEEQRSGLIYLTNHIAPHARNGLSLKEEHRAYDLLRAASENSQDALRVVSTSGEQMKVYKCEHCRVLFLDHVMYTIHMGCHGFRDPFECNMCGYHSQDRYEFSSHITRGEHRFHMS

Turning to `CC(=O)[C@]1(O)Cc2c(O)c3c(c(O)c2[C@@H](O[C@H]2C[C@H](N)[C@H](O)[C@H](C)O2)C1)C(=O)c1ccccc1C3=O` [Idarubicin HCl], the “inhibition of IKZF1 HTRF signal” value in assay [1] turned out to be 11.7%. Also, in assay [2], the “relative growth in counter assay” value was -34.2%. Moreover, in assay [3], the relative growth recovery was -13%.
In the case of `COC(=O)C1=C(C)NC(C)=C(C(=O)OC(C)C)C1c1cccc2nonc12` (stereo not drawn) [isradipine], the “inhibition of IKZF1 HTRF signal” value in assay [1] is -28.6%. Also, the “relative growth in counter assay” value in assay [2] is -4.67%. Besides, the relative growth recovery in assay [3] came to 1.6%.
`Cc1cc(C2CCCCC2)n(O)c(=O)c1` [Ciclopirox]: the “inhibition of IKZF1 HTRF signal” value in assay [1] was found to be 24.4%. Also, the “relative growth in counter assay” value in assay [2] is -31.2%. The relative growth recovery in assay [3] was -11.9%.
As for `CC(C)CCN1c2nc(Nc3cc(F)c(O)c(F)c3)ncc2N(C)C(=O)C1C` (stereo not drawn), the “inhibition of IKZF1 HTRF signal” value in assay [1] is -50.7%. For the same compound, the “relative growth in counter assay” value in assay [2] is -32.3%. Moreover, the relative growth recovery in assay [3] is -11.3%.
As to `COC1=C(OC)C(=O)C(CCCCCCCCCCO)=C(C)C1=O`, the “inhibition of IKZF1 HTRF signal” value in assay [1] amounted to 41.8%. In addition, in assay [2], the “relative growth in counter assay” value is -5.9%. In addition, in assay [3], the relative growth recovery is -2.21%.
As for `O=C(c1ccc(Nc2nccc(-c3cc4ccccc4s3)n2)cc1)N1CCC(N2CCCC2)CC1`, in assay [1], the “inhibition of IKZF1 HTRF signal” value is -31.3%. Moreover, the “relative growth in counter assay” value in assay [2] was -35.2%. The relative growth recovery in assay [3] was -14.3%.
Regarding `CC(C)N(CCC(=O)c1ccc2ccccc2c1)Cc1ccccc1`, the “inhibition of IKZF1 HTRF signal” value in assay [1] was -41.5%. Further, the “relative growth in counter assay” value in assay [2] is -2.68%. For the same compound, the relative growth recovery in assay [3] turned out to be 0.035%.
Regarding `COc1cccc2c(O)c3c(O)c4c(c(O)c3c(O)c12)=C(O[C@H]1C[C@H](N)[C@@H](O)[C@H](C)O1)C[C@](O)(C(=O)CO)C=4` [Epirubicin HCl], the “inhibition of IKZF1 HTRF signal” value in assay [1] was 24%. Moreover, in assay [2], the “relative growth in counter assay” value was -34.6%. Moreover, the relative growth recovery in assay [3] is -13.6%.
Consider `COc1ccc(CCCOC(Cn2ccnc2)c2ccc(OC)cc2)cc1` (stereo not drawn), for which the “inhibition of IKZF1 HTRF signal” value in assay [1] was -18.7%. Further, in assay [2], the “relative growth in counter assay” value was -32.6%. Also, the relative growth recovery in assay [3] was -9.78%.
For the compound `CN1CCC[C@@H]1CCO[C@](C)(c1ccccc1)c1ccc(Cl)cc1`, in assay [1], the “inhibition of IKZF1 HTRF signal” value is -21.3%. For the same compound, in assay [2], the “relative growth in counter assay” value is 6.03%. In addition, the relative growth recovery in assay [3] is -3.56%.
For `C=C1/C(=C\C=C2/CCC[C@]3(C)[C@@H]([C@H](C)CCCC(C)(C)O)CC[C@@H]23)C[C@@H](O)C[C@@H]1O` [Calcitriol (Rocaltrol)], the “inhibition of IKZF1 HTRF signal” value in assay [1] is 7.56%. In assay [2], the “relative growth in counter assay” value came to 31.2%. The relative growth recovery in assay [3] was determined as 4.81%.
Regarding `COCC(=O)O[C@]1(CCN(C)CCCc2nc3ccccc3[nH]2)CCc2cc(F)ccc2[C@@H]1C(C)C` [mibefradil], in assay [1], the “inhibition of IKZF1 HTRF signal” value is -3.89%. For the same compound, the “relative growth in counter assay” value in assay [2] was -13.3%. The relative growth recovery in assay [3] was -3.87%.
Regarding `Cc1ccc(S(=O)(=O)NC(=O)NN2CCCCCC2)cc1`, the “inhibition of IKZF1 HTRF signal” value in assay [1] was -31.1%. Also, in assay [2], the “relative growth in counter assay” value stood at 0.45%. In assay [3], the relative growth recovery is -2.75%.
As to `Clc1ccc(C(Cn2ccnc2)OCc2csc3c(Cl)cccc23)c(Cl)c1` (stereo not drawn) [Sertaconazole nitrate], in assay [1], the “inhibition of IKZF1 HTRF signal” value came out at 20%. Besides, the “relative growth in counter assay” value in assay [2] was -1.47%. Moreover, in assay [3], the relative growth recovery was 3.33%.
For the compound `Cc1cc(C2CCCCC2)n(O)c(=O)c1`, the “inhibition of IKZF1 HTRF signal” value in assay [1] was -23.8%. In assay [2], the “relative growth in counter assay” value was -24.9%. For the same compound, the relative growth recovery in assay [3] is -10.6%.
Turning to `CC(=O)Nc1cccc(Nc2ncnc(N3CCC(OCc4ccc(OC(F)(F)F)cc4)CC3)n2)c1C`, in assay [1], the “inhibition of IKZF1 HTRF signal” value is 4.12%. Further, the “relative growth in counter assay” value in assay [2] is -5.23%. Moreover, the relative growth recovery in assay [3] came out at 1.55%.
Take `COC1=C2C[C@@H](C)C[C@H](OC)[C@H](O)[C@@H](C)/C=C(\C)[C@H](OC(N)=O)[C@@H](OC)/C=C\C=C(/C)C(=O)NC(=CC1=O)C2=O` [Geldanamycin]: the “inhibition of IKZF1 HTRF signal” value in assay [1] was 57.7%. The “relative growth in counter assay” value in assay [2] is -32.6%. Further, the relative growth recovery in assay [3] was -11.4%.
As to `COC(=O)C1=C(C)NC(C)=C(C(=O)OC)C1c1ccccc1[N+](=O)[O-]`, the “inhibition of IKZF1 HTRF signal” value in assay [1] was -23.7%. Besides, the “relative growth in counter assay” value in assay [2] was -4.16%. Besides, the relative growth recovery in assay [3] was -3.38%.
The corresponding values for `CCCCCCCCNC(C)C(O)c1ccc(SC(C)C)cc1` (stereo not drawn) are -32.8%, 7.28% and -0.84%.
On the same counts, the results for `CC(C)(C)c1ccc(-c2nc3ccccc3[nH]2)cc1` are -0.19%, 3.59% and 11.5%.
Regarding `O=c1c(O)c(-c2ccc(O)c(O)c2)oc2cc(O)ccc12` [Fisetin (Fustel)], the “inhibition of IKZF1 HTRF signal” value in assay [1] was found to be 11.3%. Besides, in assay [2], the “relative growth in counter assay” value was -3.66%. The relative growth recovery in assay [3] is -3.06%.
The corresponding values for `Nc1cccc2c1C(=O)N(C1CCC(=O)NC1=O)C2=O` (stereo not drawn) [Pomalidomide] are 92.7%, 2.03% and 81.4%.
For `Nc1ccc(S(=O)(=O)Nc2ncccn2)cc1`, the “inhibition of IKZF1 HTRF signal” value in assay [1] was -27.2%. The “relative growth in counter assay” value in assay [2] was -9.24%. Further, the relative growth recovery in assay [3] turned out to be 2.56%.
Take `CN(C)CCCN1c2ccccc2Sc2ccc(C(F)(F)F)cc21`: in assay [1], the “inhibition of IKZF1 HTRF signal” value was -28.3%. Moreover, the “relative growth in counter assay” value in assay [2] turned out to be 6.11%. Also, the relative growth recovery in assay [3] came out at 1.67%.
The corresponding values for `COc1ccc(Cl)cc1C(=O)NCCc1ccc(S(=O)(=O)NC(=O)NC2CCCCC2)cc1` are -51.9%, -0.06% and 3.14%.
Turning to `COC(=O)Nc1ccc(-c2nc(N3CCOCC3)c3cnn(C4CCN(Cc5cccnc5)CC4)c3n2)cc1`, the “inhibition of IKZF1 HTRF signal” value in assay [1] was -7.75%. Moreover, in assay [2], the “relative growth in counter assay” value was -33%. Further, the relative growth recovery in assay [3] is -12.9%.
As for `FC(F)(F)c1ccccc1-c1cc(C(F)(F)F)c2[nH]c(C3=NOC4(CCCCC4)C3)nc2c1`, the “inhibition of IKZF1 HTRF signal” value in assay [1] was 28.1%. Also, the “relative growth in counter assay” value in assay [2] was -7.93%. The relative growth recovery in assay [3] was -3.06%.
The corresponding values for `CC[C@]1(O)C[C@H]2CN(CCc3c([nH]c4ccccc34)[C@@](C(=O)OC)(c3cc4c(cc3OC)N(C)[C@H]3[C@@](O)(C(N)=O)[C@H](O)[C@]5(CC)C=CCN6CC[C@]43[C@@H]65)C2)C1` [Vindesine Sulfate] are -14%, -34.3% and -11.6%.
The corresponding values for `O=C1CCC(N2C(=O)c3ccccc3C2=O)C(=O)N1` (stereo not drawn) [thalidomide] are -17.1%, 0.97% and 1.01%.
Regarding `Cc1cccc(C)c1NC(=O)CN1CCN(CCCC(c2ccc(F)cc2)c2ccc(F)cc2)CC1` [lidoflazine], the “inhibition of IKZF1 HTRF signal” value in assay [1] was -30.1%. Further, the “relative growth in counter assay” value in assay [2] is 35.6%. In assay [3], the relative growth recovery turned out to be 36.1%.
In the case of `Cc1cc(/C=C/c2ccc3cc(N(C)C)ccc3[n+]2C)c(C)n1-c1ccccc1.Cc1cc(/C=C/c2ccc3cc(N(C)C)ccc3[n+]2C)c(C)n1-c1ccccc1` [pyrvinium], in assay [1], the “inhibition of IKZF1 HTRF signal” value turned out to be 76.3%. The “relative growth in counter assay” value in assay [2] was -34.4%. For the same compound, the relative growth recovery in assay [3] was -13.1%.
